The supplement of paper PMC3898565
Where “and” joins values, the source holds several entries; their conditions need not be identical. Equal values may be shown once. Where a name gives a salt, the structure may show the parent alone. ± gives the uncertainty stated by the source.

The compounds below were run on U87 (assay: cell viability relative to vehicle control; higher = less growth inhibition (less active)). Conditions: 10 µM; 72 h.
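Note: viable cell number estimated from Alamar Blue fluorescence read at 560/90, part of a single-dose primary screen of an FDA-approved drug library.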

Compound	cell viability
COc1ccc(-c2oc3c(CC=C(C)C)c(O[C@@H]4O[C@H](CO)[C@@H](O)[C@H](O)[C@H]4O)cc(O)c3c(=O)c2O[C@@H]2O[C@@H](C)[C@H](O)[C@@H](O)[C@H]2O)cc1	105 ± 1.9%
Nc1ncnc2c1ncn2[C@@H]1O[C@H](CO)C[C@@H]1O [3'-deoxydenosine]	100.2 ± 0.64%
CC(c1cc2ccccc2s1)N(O)C(N)=O (stereo not given)	104.1 ± 1%
CN(C)CCC(c1ccc(Cl)cc1)c1ccccn1 (stereo not given) [Chlorpheniramine]	109 ± 2.8%
COc1ccc2[nH]c([S+]([O-])Cc3ncc(C)c(OC)c3C)nc2c1 (stereo not given)	105% and 106%
CCOC(=O)N1CCC(=C2c3ccc(Cl)cc3CCc3cccnc32)CC1	102 ± 2.4%
COc1ccccc1OCC(O)CN1CCN(CC(=O)Nc2c(C)cccc2C)CC1 (stereo not given) [Ranolazine dihydrochloride]	102.8 ± 0.94%
CN(C)CCOc1ccc(/C(=C(/CCCl)c2ccccc2)c2ccccc2)cc1	106 ± 1.8%
O=C(c1ccc(F)cc1)C1CCN(CCn2c(=S)[nH]c3ccccc3c2=O)CC1 [Altanserin]	99.9 ± 2.9%
CO[C@H]1/C=C/O[C@@]2(C)Oc3c(C)c(O)c4c(c3C2=O)C2=NC3(CCN(CC(C)C)CC3)NC2=C(NC(=O)/C(C)=C\C=C\[C@H](C)[C@H](O)[C@@H](C)[C@@H](O)[C@@H](C)[C@H](OC(C)=O)[C@@H]1C)C4=O	104 ± 2.1%
CC1=C(C(=O)O)N2C(=O)[C@@H](NC(=O)[C@H](N)c3ccccc3)[C@H]2SC1 [Cephalexin monohydrate]	100 ± 1.7%
CC1CNc2c(cccc2S(=O)(=O)N[C@@H](CCCNC(=N)N)C(=O)N2CC[C@@H](C)C[C@@H]2C(=O)O)C1 (stereo not given in full)	105 ± 2.8%
CC1(C)S[C@@H]2[C@H](/N=C/N3CCCCCC3)C(=O)N2[C@H]1C(=O)O	104 ± 2.1%
O=C1CCc2ccc(OCCCCN3CCN(c4cccc(Cl)c4Cl)CC3)cc2N1	102 ± 1.1%
CN1[C@@H]2CC[C@H]1C[C@@H](OC(=O)c1c[nH]c3ccccc13)C2	105.3 ± 0.81%
COC(=O)C1=C(C)NC(C)=C(C(=O)OCC(C)C)C1c1ccccc1[N+](=O)[O-] (stereo not given) [Nisoldipine]	48.4 ± 5%
COC(=O)C1=C(C)NC(C)=C(C(=O)OC(C)C)C1c1cccc2nonc12 (stereo not given)	104.2 ± 0.44%
Cc1onc(-c2ccccc2)c1-c1ccc(S(N)(=O)=O)cc1	106.8 ± 0.6%

Compound	cell viability
CCOC(=O)C1(CCCCCCOc2ccc(Cl)cc2)CO1 (stereo not given)	106 ± 1.7%
COc1ccc(/C=C/C(=O)Nc2ccccc2C(=O)O)cc1OC	104 ± 1.1%
CN(C)CCOC(c1ccccc1)c1ccccc1 [Diphenhydramine]	103 ± 1.1%
CC[C@H]1OC(=O)[C@H](C)C(=O)[C@H](C)[C@@H](O[C@@H]2O[C@H](C)C[C@H](N(C)C)[C@H]2O)[C@](C)(OC)C[C@@H](C)C(=O)[C@H](C)[C@H]2N(CCCCn3cnc(-c4cccnc4)c3)C(=O)O[C@]12C	103.4 ± 0.35%
Cc1ncc([N+](=O)[O-])n1CC(C)O (stereo not given) [1-(2-Methyl-5-nitro-imidazol-1-yl)-propan-2-ol]	102.9 ± 0.98%
O=C1c2cccc3c2[C@H](CCC3)CN1[C@@H]1CN2CCC1CC2	84.3 ± 1.7%
CNCC[C@@H](Oc1ccccc1C)c1ccccc1	108.2 ± 1%
CC(C)NCC(O)c1ccc(NS(C)(=O)=O)cc1 (stereo not given) [Sotalol]	101.7 ± 0.99%
CC(=O)SCC(Cc1ccccc1)C(=O)NCC(=O)OCc1ccccc1 (stereo not given)	103 ± 2%
CN(C)CCc1c[nH]c2ccc(Cn3cncn3)cc12	101 ± 4.5%
O=C1N(c2ccccc2)c2ccccc2C1(Cc1ccncc1)Cc1ccncc1	106 ± 2.1%
CC[C@]1(O)C[C@@H]2CN(CCc3c([nH]c4ccccc34)[C@@](C(=O)OC)(c3cc4c(cc3OC)N(C)[C@H]3[C@@](O)(C(N)=O)[C@H](O)[C@]5(CC)C=CCN6CC[C@]43[C@@H]65)C2)C1	24.7 ± 8.7%
CCN(CC)CC1CCCCN1CC(=O)N1c2ccccc2C(=O)Nc2cccnc21 (stereo not given)	110 ± 1.9%
O=c1c(O[C@@H]2O[C@H](CO)[C@H](O)[C@H](O)[C@H]2O)c(-c2ccc(O)c(O)c2)oc2cc(O)cc(O)c12	106 ± 1.8%
CCC(=O)O[C@]1(C(=O)SCF)[C@H](C)C[C@H]2[C@@H]3C[C@H](F)C4=CC(=O)C=C[C@]4(C)[C@@]3(F)[C@@H](O)C[C@@]21C	105 ± 2.2%
CN1CCN(C2=Nc3cc(F)ccc3Cc3ccccc32)CC1 [Fluperlapine]	106 ± 3.3%
CCOC(=O)C1=C(C)NC(C)=C(C(=O)OC)C1c1cccc([N+](=O)[O-])c1 (stereo not given)	98.9 ± 2.8%
